# This is a sample that favours compounds with a hit; in the whole collection about 4.1% have one here.
# ssDAF12 agonist – S. stercoralis DAF-12 activation, primary screen; HEK293 ssDAF-12/GRIP1 lit1-tk-luc reporter, luminescence; % of 3 µM dafachronic acid response; activation, % at 6.8 µM; actives 1% (n = 370,000); AID 652126;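 active = activation above the mean over all tested compounds plus 3 SD, cut at about 0.9% in these data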;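 also: 0% = DMSO-only wells and 100% = 3 µM delta7-dafachronic acid wells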
# hgDAF-12 ag – activates the H. glycines DAF-12 receptor ligand-binding domain. HEK293 GAL4-hgDAF12 UAS-luciferase reporter, agonist luminescence; normalized to butyrate control. activation, % at 6.8 µM. actives 1.8% (n = 370,000). AID 687014;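 active = activation above a cutoff set at the mean of all screened compounds plus 3 SD, cut at about 10% in these data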;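 also: 0% = DMSO wells and 100% = sodium butyrate wells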
# hcDAF-12 act – activates DAF-12 receptor from parasite H. contortus; HEK293 hcDAF-12 lit1-tk-luc reporter, luminescence; 0% DMSO, 100% Δ7-dafachronic acid; activation, % at 6.8 µM; actives 1.4% (n = 370,000); AID 652067;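 active = activation above the mean of all tested compounds plus 3 SD, cut at about 5.5% in these data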;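 also: 100% = response to 3 µM Δ7-dafachronic acid high control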
# DAX1 inh-1 – NR0B1 (DAX1) inhibition; P51843; HEK293 Gal4-DAX1 luciferase reporter, luminescence; inhibition, % at 6.75 µM; actives 0.99% (n = 340,000);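 active = inhibition above the mean over all tested compounds plus 3 SD, cut at about 4.2% in these data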;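 also: 0% = DAX1-transfected cells with DMSO and 100% = empty-vector control cells with DMSO; inhibition shows as a rise in luminescence from relieved DAX1 repression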
# Target sequence (P51843 207-470 limits assumed): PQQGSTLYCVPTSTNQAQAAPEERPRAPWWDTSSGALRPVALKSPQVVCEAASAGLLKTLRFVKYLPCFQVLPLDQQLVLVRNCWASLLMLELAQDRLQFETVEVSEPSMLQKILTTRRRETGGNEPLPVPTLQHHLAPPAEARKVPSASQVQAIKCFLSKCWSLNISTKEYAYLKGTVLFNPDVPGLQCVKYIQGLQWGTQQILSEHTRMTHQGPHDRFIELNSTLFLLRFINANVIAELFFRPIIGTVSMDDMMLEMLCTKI
# DAX1 inh-2 – DAX1 (NR0B1) inhibition, primary screen | HEK293T StAR-luciferase reporter, SF-1/DAX-1 repression relief | inhibition, % at 6.8 µM | actives 1.1% (n = 370,000);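 active = inhibition above the mean over all tested compounds plus 3 SD, cut at about 3.6% in these data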;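 also: 0% = DAX-1 cells with DMSO and 100% = cells lacking DAX-1 with DMSO; higher inhibition means more luminescence from relief of DAX-1 repression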
# LXR ag – counter-screen for hcDAF-12 agonists: agonists of human LXR-beta | 3,400 tested, under 10 active | shares compounds with hcDAF-12 act | activation, % at 6.8 µM | HEK293 Gal4-LXR tk-luc reporter, luminescence, 24 h; normalized: DMSO 0%, positive control 100%;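 active = mean percent activation of the reporter above a cutoff set as the average over tested compounds plus their standard deviation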
# hcDAF12 ag – confirmation of H. contortus DAF-12 agonists | shares compounds with hcDAF-12 act | HEK293 hcDAF-12 lit1-tk-luc reporter, luminescence; % of Δ7-dafachronic acid response | activation, % at 6.8 µM | actives 61% (n = 3,400);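 active = mean activation across triplicate tests above the threshold derived from the earlier primary screen, cut at about 5.5% in these data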;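 also: 0% = DMSO only wells and 100% = 3 µM Δ7-dafachronic acid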
# * = called active by the depositor; / = no result given.
SMILES,ssDAF12 agonist,hgDAF-12 ag,hcDAF-12 act,DAX1 inh-1,DAX1 inh-2,LXR ag,hcDAF12 ag
COc1ccc(NC(=O)COC(=O)CC2CCCCC2)cc1,0,0,0,1,-1,/,/
COc1ccc(OC)c(Nc2nc(-c3cccs3)cs2)c1,0.9*,4,7.4*,-1,0,0,5
Cc1ccc(/C=C/c2nc3ccccc3[nH]2)o1,0,8,8.3*,1,2,1,8.4*
CCn1ncc(C(=O)Nc2ccccc2C)c1C,-1,3,2,0,1,/,/
CC(=O)Nc1c(-c2ccc3ccccc3c2)nc2ccccn12,1.9*,9,7.6*,4.2*,2,1,7.3*
Cc1cc2cc(OCc3ccccc3)ccc2n1C,0,6,6.7*,4,1,1,4
COc1ccc(-c2cc(NC=O)c3ncc(-c4cccc(C(=O)NCCN(C)C)c4)n3c2)c(OC)c1,-2,0,-2,/,1,/,/
CCn1c(C(C)NC(=O)c2cccs2)nc2ccccc21 (configuration not stated),-1,0,4,0,-1,/,/
Clc1ccc(/C=N/NC2=Nc3cccc4cccc2c34)cc1,0,7,6.7*,4,1,1,10*
CC1CC1C(=O)Nc1nc2ccc(S(C)(=O)=O)cc2s1 (configuration not stated),-1,1,-1,-2,0,/,/
CCc1nc2ccc(C(=O)N3CCN(S(=O)(=O)CC)CC3)cn2c1N(C)C(=O)c1cccc(OC)c1,-1,-2,-1,/,0,/,/
Nc1ccccc1N=Nc1ccccc1N,1,10,6.7*,1,1,1,9.2*
CCc1nnc(NC(=O)CSc2nc3c(cc2C#N)CCC3)s1,0,10,1,0,2,/,/
CC1=C(O)c2ccccc2C(=O)C1=O,-2,0,-2,/,-1,/,/
O=C(CSc1nnc(C2COc3ccccc3O2)o1)NC1CCCCC1 (configuration not stated),0,1,-2,1,0,/,/
Cc1ccc(C(=O)/C=C/Nc2ccccc2C(N)=O)o1,0,12*,9.3*,1,3,1,5
O=C(Nc1ccc(N2CCOCC2)c(Cl)c1)c1ccc(Cl)cc1,-1,0,0,-1,0,/,/
O=C1/C(=C/c2cccs2)Cc2ccccc21,-1,5,1,-1,0,/,/
Cc1ccc(N(CC(=O)Nc2ccccc2-c2ccccc2)S(=O)(=O)c2ccccc2)c(C)c1,-2,2,6.6*,0,0,0,2
CCOC(=O)Cc1nc(N2CCCN(C(C)=O)CC2)c2c(C)c(C(=O)OCC)sc2n1,-2,0,6.9*,/,-1,0,-2
Cc1cnc(C(=O)OCC(=O)Nc2cc(Cl)ccc2C#N)cn1,0,3,6.6*,1,-1,0,4
Clc1ccc(-c2nc3c4ccccc4ccn3c2Cc2ccsc2)cc1,0,8,8.8*,/,2,0,5.8*
Cc1c(C(=O)N2CCc3ccccc32)oc2ccccc12,4.6*,19*,14*,3,4.4*,1,18*
Cc1nc2ccc(Cl)cc2nc(C)/c1=N\O,1.0*,11*,7.7*,5.3*,2,0,6.3*
CN1C2=N[C@@H](c3cccc(C(F)(F)F)c3)CC(=O)N2/C(=C\c2ccccc2)[C@H]1c1ccccc1,-1,2,-1,/,/,/,/
SMILES,ssDAF12 agonist,hgDAF-12 ag,hcDAF-12 act,DAX1 inh-1,DAX1 inh-2,LXR ag,hcDAF12 ag
O=C(Cn1cnc2c(oc3nc4c(cc32)CCCC4)c1=O)Nc1ccccc1,0,3,-1,0,0,/,/
CCOc1ccccc1C(=O)Nc1ccc2nc(C)[nH]c(=O)c2c1,-1,2,-2,/,-1,/,/
CC(=O)N1CCN(C(=O)CNC(=O)c2ccc(Br)o2)CC1,-1,-2,-1,1,0,/,/
CNC(=O)C1CC(=O)N(c2ccc(OCC(=O)NCc3ccccc3)cc2)C1 (configuration not stated),-1,-2,-2,-1,0,/,/
O=C1c2ccccc2-c2nnc(-c3ccccc3)cc21,1.8*,8,7.6*,1,3,1,6.0*
COc1ccc2nc(NC(=O)c3cccc(N4C(=O)CCC4=O)c3)sc2c1,-1,0,2,-1,0,/,/
NS(=O)(=O)c1ccc(NC(=S)NCc2ccco2)cc1,-1,1,7.2*,2,0,0,5
Cc1nn(-c2ccccc2)c2c1C1(C(=O)N(C)c3ccccc31)N(c1ccccc1)C(=O)N2 (configuration not stated),0,3,6.6*,-2,2,0,4
Cc1ccc(C)c(NC(=O)c2cc3ccccc3o2)c1,1,11*,7.8*,3,1,1,9.4*
Cc1cc(SCC(=O)c2cccs2)nc2c(C)cccc12,-1,3,6.8*,1,0,0,3
O=C(Nc1nc2ccccc2[nH]1)c1ccc([N+](=O)[O-])cc1,-1,9,4,1,2,/,/
Cc1oc(-c2ccccc2Cl)nc1CN1CCCCC1c1cccnc1 (configuration not stated),-2,-2,1,0,0,/,/
COc1cc(C#Cc2c(C=O)n(C)c3ccccc23)cc(OC)c1,0,1,6.9*,0,0,0,3
COCCN(C[C@@H]1[C@H](c2ccccc2)[C@H](CO)N1c1nc(C)c(C)s1)S(=O)(=O)c1ccccc1[N+](=O)[O-],-1,0,2,/,1,/,/
Cc1ccc2cc(/C=N/Nc3nc4ccccc4[nH]3)c(Cl)nc2c1,0.9*,11*,13*,-1,2,1,15*
CCCc1nc2c(C)cc(Br)cn2c1Cc1ccccc1,1.0*,7,11*,/,1,1,7.4*
COc1ccc2oc(-c3ccncc3)cc(=O)c2c1,-1,10,0,2,3,/,/
Cc1c(-c2ccccn2)c(=O)[nH]n1-c1ccc(F)cc1,1.8*,26*,15*,2,4.2*,2,15*
CC(=O)Nc1ccc(-c2csc(NC(=O)CCNC(=O)c3ccco3)n2)cc1,-1,-1,0,1,-1,/,/

# Bioassay records as filed in PubChem BioAssay.
